About 2,400 (0.67%) of roughly 360,000 compounds were called active.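 The calls were made as follows: active = inhibition above about 55% (limit read from the data); inconclusive = no clear call, values can overlap the other calls; inactive = the rest.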 Only a selection was taken, and actives are over-represented in it overall.
experiment: LAMP-1 surface exposure blockers, TALL-104 cells – cell-based, flow cytometry, MLPCN library, primary screen (AID 651702); settings: TALL-104 LAMP-1 surface exposure, at 10 µM, hits give high values, cells stimulated with thapsigargin and PMA

inhibition, inactive:
COc1ccc(C2C(C(C)=O)=C(O)C(=O)N2CCc2c[nH]c3ccccc23)cc1 (centres undefined) 0.4%, Cc1cccc(C)c1NC(=O)CCS(=O)(=O)c1cccc2nsnc12 -2.7%, CCCn1nc(C(=O)Nc2ccc3nc(C)sc3c2)c2ccccc2c1=O -2.4%, CCOC(=O)C1=C(C)NC2=C(C(=O)CC(C)(C)C2)C1c1ccsc1 (centres undefined) 0.2%, COc1ccc(F)cc1C(=O)COC(=O)c1n[nH]c(=O)c2ccccc12 3.6%, CCN(CC(=O)Nc1ccccc1C(=O)NC1CC1)Cc1cccs1 -0.1%, O=C(NCc1ccc(F)cc1)C(c1ccccc1)N(C(=O)c1csnn1)C1CC1 (centres undefined) -3.2%, CCCc1nc(SCC(=O)N2CCCC2)c2c(=O)n(C)c(=O)n(C)c2n1 45.2%, COc1cccc2oc(CCc3ccccc3)cc(=O)c12 -4.5%, Cc1ccccc1CSc1nnc(CCCCCNC(=O)OC(C)(C)C)o1 -4.6%, O=c1cc(CO)oc(C(Nc2cccc(C(F)(F)F)c2)c2ccccn2)c1O (centres undefined) 1.7%, CC1=NOC(=O)/C1=C\c1ccccc1 -7.3%, O=C(CC1C(=O)NCCN1Cc1ccc(-c2ccccc2)cc1)NCC1CCOCC1 (centres undefined) 1.1%, CCc1ccc(-c2cc(C(=O)NN3CCN(C)CC3)c3ccccc3n2)cc1 -2.9%, CCc1ccc(Nc2n[n+](-c3ccccc3)c(-c3cccc(Cl)c3Cl)s2)cc1 5.9%, Cc1nc2ccc(C(=O)N(C)CC3CCCN(CCc4ccc(Cl)cc4)C3)cc2[nH]1 (centres undefined) 6.7%, Cc1ccc2[nH]c(=O)c(-c3nc4c(C)cccn4c3NCc3ccco3)cc2c1 19.3%, COc1ccccc1N1CCN(c2ccc([N+](=O)[O-])nc2)CC1 -3.5%, COc1cccc(-c2sc3ccc(OC)cc3c2-c2ccc(OCCN3CCCCC3)cc2)c1 14.7%, CC1CCCC(C)N1C(=O)CSc1nnnn1C1CCCC1 (centres undefined) -4%, CN1CCN(C2=NCCO2)CC1 -6.4%, O=C(Nc1ccc(Br)cc1)c1cccc(NC(=O)C2C3CC4OC(=O)C2C4C3)c1 (centres undefined) 11%, CCn1c(O)c2ccc(C(=O)N=NC(=O)c3cccnc3)cc2c1O -0.4%, O=c1[nH]c(=S)[nH]c(O)c1/C=C1\C=Nc2ccccc21 -1.2%, CN1C(C(=O)NCC2CC2)CC2Cn3c(nc4ccccc43)C21 (centres undefined) -1.8%, CCOc1ccc(N2C(=O)CN(c3cccc4ccccc34)C2=S)cc1 -2.1%, COc1ccc(C2=NS(=O)(=O)N(C)C(C(=O)N(C)Cc3ccccc3)=C2)cc1 -1.2%, COc1ccc(-c2c(-c3ccc(OC)cc3O)nc(C)nc2C(F)(F)F)cc1 27.6%, CCCCC[C@H](C)N1C[C@@H](COCc2ccccc2)Oc2cc(N3CCC[C@@H]3CO)ccc2S1(=O)=O 0.2%, Cc1nn(-c2ncc(C(F)(F)F)cc2Cl)c(=O)n1-c1ccccc1 -0.5%, Cc1ccc(S(=O)(=O)N2CCN(C(=O)c3cc(S(=O)(=O)N4CCOCC4)ccc3F)CC2)cc1 -3%, CCCCCC(O)(CCN1CCCCC1)c1ccccc1 (centres undefined) 1.7%, CCCNC(=O)C[C@@H]1CC[C@@H]2[C@H](COC[C@H](O)CN2C(=O)c2cc(Cl)cc(Cl)c2)O1 -2.9%, CCc1cc(C(=O)N(CC)CC(=O)Nc2c(F)cccc2F)sc1C 18.1%, CSc1ncccc1C(=O)OCC(=O)N1CCOCC1 0.7%, O=C(O)C(F)(F)C(NCc1ccccc1)c1ccccc1 (centres undefined) 2.5%, Cc1nc2c(C(=O)NCc3ccc4c(c3)OCO4)c[nH]n2c(=O)c1Cc1ccccc1F -2.7%, Cc1cc(C)n(CC(O)CN(c2ccccc2)S(=O)(=O)c2ccc3ccccc3c2)n1 (centres undefined) -1%, Cc1cnc(C(=O)OCC(=O)NCCCc2ccccc2)cn1 -0.1%, CSCCC(C(=O)NC(C)(C)C)n1c(-c2ccccc2)nc2ccccc21 (centres undefined) -0.9%, COc1cc(OC)c2c(-c3cccc(-c4cccc(N)c4)c3)cc(=O)oc2c1 4.4%, COc1ccc(S(=O)(=O)N(C)C[C@@H]2Oc3ccc(NS(=O)(=O)c4cn(C)cn4)cc3C(=O)N([C@@H](C)CO)C[C@@H]2C)cc1 -0.8%, COc1ccccc1CNC(=O)c1cc(-c2cc(Cl)ccc2C)n[nH]1 2.8%, CCOc1ccc(S(=O)(=O)N2CCN=C2Cc2ccccc2)cc1C 1.2%, O=C(Cc1ccc(NC(=O)C2CCCN(C(=O)CCc3ccccc3)C2)cc1)Nc1ccc(C(=O)N2CCOCC2)cc1 (centres undefined) -2%, CN1CCN(NC(=O)Nc2ccc(Br)cc2)CC1 -2%, Cc1cccc(Nc2nnc(SCC(=O)c3c(N)n(C4CC4)c(=O)[nH]c3=O)s2)c1C 0.1%

inhibition, active:
COc1ccc(NC(=O)/C(Cl)=C(/Cl)S(=O)Cc2ccc(C)cc2)cn1 (centres undefined) 103%, CCCCNC(=O)C(C)N(CCN(C)C)C(=O)CCCCCN1C(=O)NC(c2ccc(Cl)cc2)C(C(=O)OCc2ccccc2)=C1C (centres undefined) 61.8%, CCCCC[C@H](C)N1C[C@@H](COCc2ccccc2)Oc2cc(N3CC[C@@H](N(C)C)C3)ccc2S1(=O)=O 56.2%, Nc1c(C(=O)c2cccs2)sc2nsc(SCCN3CCCCC3)c12 94.6%, Cc1cc2oc(=O)cc(CN(C)Cc3ccc(OC(F)F)cc3)c2cc1Cl 76.8%, CCOc1ccc(N2C(=O)/C(=C/c3ccc(C)o3)N(C)C2=S)cc1 76.4%, CCCCCn1nnnc1-c1nc2cc3ccccc3cc2[nH]c1=O 56.3%, CS(=O)(=O)N(CC(O)Cn1c2ccccc2c2ccccc21)c1cccc2ccccc12 (centres undefined) 86.5%, CCCC(=O)Nc1nc2ccc(NC(=O)c3c(F)c(F)c(OC)c(F)c3F)cc2s1 68.7%, Cc1ccc(NC(=S)N(CCCN2CCCC2)Cc2cccn2Cc2ccc(Cl)cc2)cc1 75.2%, N=c1c2c(-c3ccccc3)c(-c3ccccc3)oc2ncn1Cc1ccco1 59.7%, Cc1c(/C=N\NC(=O)c2cc3ccccc3o2)c2ccccc2n1C 65.6%

Reference: PubChem BioAssay AID651702 (NMMLSC, 2012)
